# RE007 growth inh: qHTS Assay for Inhibitors of the HIV-1 protein Vpr; S. pombe RE007 Vpr strain, BacTiter-Glo ATP luminescence, 24 h; Potency, µM (titrated, usually from 92.2 µM), inactives show top-dose activity change, negative = less growth, actives largely listed as inhibitors; 360,000 compounds, 0.21% hits; AID 651644, 2012; active = well fitted falling curve with a large enough effect; inconclusive = small, poorly fitted or top-dose-only effect; inactive = no such curve, though single readings can be large or run the other way; note: nearly all actives have a fitted effect of over 50% in size
#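 Fission yeast RE007 carrying one integrated HIV-1 vpr copy, seeded at OD 0.01 in PMG+AL medium with 23 nL pinned compound. Grown 24 h at 30 degrees; viability read by BacTiter-Glo luminescence after 5 min.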
# FBPA Giardia inh: qHTS Assay for Inhibitors of Fructose-1,6-bisphosphate Aldolase from Giardia Lamblia | A8B2U2 | AID 2451, 2010 | Potency, µM (top dose mostly 59.6 µM), without a hit: top-dose activity, negative = inhibition, usual class: inhibitors | 290,000 compounds, 0.71% hits | purified Giardia FBPA; note: nearly all actives have a fitted effect of over 55% in size
#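 40 nM FBPA preincubated 10 min at RT with compound (up to 57.5 uM final), then substrate plus GAPDH/TPI/NAD/arsenate coupling and diaphorase/resazurin added. Fluorescence read after 20 min at RT, 525/598 nm.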
# AmpC inh no detg: qHTS Inhibitors of AmpC Beta-Lactamase (assay without detergent) | P00811 | AmpC nitrocefin hydrolysis, absorbance 480 nm, 0.0001% Triton | Potency, µM (top dose mostly 57.1 µM), for the others: at the highest dose activity change, negative = inhibition, usual class: inhibitors | 330,000 compounds, 0.52% hits;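 note: plate controls were no compound for no effect and no enzyme for full effect; nearly all actives have a fitted effect of over 20% in size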
# Target sequence (P00811 whole entry, looked up): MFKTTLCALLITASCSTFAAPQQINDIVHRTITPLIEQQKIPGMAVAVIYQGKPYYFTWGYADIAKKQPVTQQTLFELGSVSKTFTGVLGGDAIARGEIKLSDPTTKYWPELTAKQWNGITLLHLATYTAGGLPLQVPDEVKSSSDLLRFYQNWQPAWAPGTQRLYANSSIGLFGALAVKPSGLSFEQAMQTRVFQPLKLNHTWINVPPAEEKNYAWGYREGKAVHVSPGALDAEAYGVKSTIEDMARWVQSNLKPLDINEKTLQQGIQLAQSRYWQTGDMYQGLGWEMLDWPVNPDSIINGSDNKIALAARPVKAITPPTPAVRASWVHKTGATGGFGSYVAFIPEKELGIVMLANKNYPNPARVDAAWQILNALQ
#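 20 mM phosphate pH 7.0 + 0.01% (detergent screen) or 0.0001% Triton X-100; 5.3 nM AmpC reagent; cpd preinc 15 min RT; nitrocefin (800 uM stock) to start; A480 q20 s × 4 min; Activity was normalised to no-enzyme and no-compound control wells.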
# AmpC detergent: qHTS Inhibitors of AmpC Beta-Lactamase (assay with detergent). 370,000 compounds, 0.041% hits. Potency, µM (titrated, usually from 114 µM), for inactives: at the top dose activity change, negative = inhibition, hits mostly inhibitors. AmpC hydrolysis of nitrocefin, absorbance 480 nm, 0.01% Triton. P00811;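 note: 0% = no-compound wells and -100% = no-enzyme wells; nearly all actives have a fitted effect of over 25% in size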
#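 20 mM phosphate pH 7.0 + 0.01% (detergent screen) or 0.0001% Triton X-100; 5.3 nM AmpC reagent; cpd preinc 15 min RT; nitrocefin (800 uM stock) to start; A480 q20 s × 4 min; Activity was normalised to no-enzyme and no-compound control wells.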
# Sm TGR inh: qHTS Assay for the Inhibitors of Schistosoma Mansoni Peroxiredoxins. purified TGR, DTNB reduction, TNB absorbance 405 nm. Potency, µM (top dose mostly 114 µM), without a hit: at the top dose activity change, negative = inhibition, usual class: inhibitors. 360,000 compounds, 3% hits. AID 485364, 2010; note: nearly all actives have a fitted effect of over 60% in size
#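 Kinetic colorimetric format: TGR-catalysed, NADPH-driven DTNB reduction monitored via TNB absorbance. Enzyme dispensed at 20 nM; compound exposure 15 min at room temperature before reaction start.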
# Starred values were filed as active, the others as inactive; ? = inconclusive; · = not tested or not shown. Compounds with a hit are over-represented: about 3.4% of the library has one in this group of screens. Unless noted, calls come from the whole dose curve; as a rule, active = well fitted curve in the direction sought with a large enough effect; inconclusive = small, poorly fitted or top-dose-only effect, or another doubt; inactive = no such curve, though single readings can be large; an effect the other way counts as inactive or inconclusive. Unless noted, % is set by controls: 0 for no effect and ±100 for the full control effect; potency is the fitted concentration of half-maximal effect.
SMILES,RE007 growth inh,FBPA Giardia inh,AmpC inh no detg,AmpC detergent,Sm TGR inh
O=C(Nc1c(F)cc(F)cc1Br)c1cc(-c2ccc(O)cc2)on1,-17%,3%,-29%,0%,-4%
CCc1ccccc1OCC(=O)Nc1ccc(N2CCCC2)cc1C,-28%,·,39%,-1%,16µM*
CC(C)COC(=O)NCC12C=CC(O1)C1C(=O)N(c3ccc(Cl)cc3)C(=O)C12 (centres undefined),1.6µM*,2%,-30%,-6%,1.6µM*
CC(=O)N1N=C(c2ccco2)CC1c1cccs1 (centres undefined),2%,-5%,-12%,1%,45µM*
Cc1c(C(=O)N2CCCCC2)c(S(=O)(=O)NCCc2ccccc2)c(C)n1C,16%,·,1%,-1%,4%
CCOC(=O)c1cnc2c(C)cc(Cl)cc2c1NCCCN1CCOCC1,-1%,2%,6%,1%,?
CC(C)c1cc(NC(=O)C(C)(C)C)cc(C(C)C)c1O,-13%,-1%,-4%,?,-3%
COc1ccc(C(=O)c2coc3ccc(O)c(CN4CCCCC4)c23)cc1,-5%,0%,40µM*,3%,-5%
Cn1cnnc1Sc1c([N+](=O)[O-])ncn1C,·,5%,·,·,·
CCCCn1c(-c2ccco2)nc2ccccc2c1=O,-7%,1%,-7%,4%,56µM*
Cc1cccc(NC(=S)N/N=C2/CCCCc3ccccc32)c1,-5%,2%,32µM*,-3%,-1%
CCOc1ccc(N2C(=O)CC(NC3CCN(C(=O)c4cccc(Cl)c4)CC3)C2=O)cc1 (centres undefined),?,·,152%,2%,8%
COc1cccc(N(C(=O)c2snc(C(N)=O)c2N)C(C(=O)NCC2CCCO2)c2ccc(F)cc2)c1 (centres undefined),-6%,3%,145%,-4%,1%
CC(C)OCCCNC(=O)c1ccc(N(C)S(C)(=O)=O)cc1,5%,1%,-3%,9%,2%
CCCCOc1ccc(C(=O)NNC(=S)NC(=O)CC)cc1,?,?,-33%,-14%,9%
CCC(C)NC(=O)/C(=C/c1ccco1)c1ccccc1 (centres undefined),-25%,-21%,-8%,3%,10µM*
CCN(CC)C(=O)CCS(=O)(=O)c1cccc2nonc12,5%,2%,-26%,4%,0%
Cc1c(NC(=S)NC(=O)c2ccc(-c3ccc(Cl)cc3)o2)cccc1C(=O)O,-1%,-5%,-33%,13%,13µM*
CSc1oc(-c2ccco2)nc1S(=O)(=O)c1ccc(Br)cc1,-8%,-11%,-24%,?,50µM*
COCCCN(C(=O)c1cc(C)oc1C)c1c(N)n(CC(C)C)c(=O)[nH]c1=O,4%,·,-14%,0%,-7%
COCCn1c(SCC(=O)NCCc2ccccc2)nnc1-c1ccco1,-5%,4%,0%,?,?
Cc1ccc(S(=O)(=O)N(C)CCCC(=O)NCc2ccc3c(c2)OCO3)cc1,-3%,0%,15%,?,-16%
CC(C)N(c1ccccc1)c1ccc(NC(=O)[C@@H]2O[C@H](CO)[C@H](O)[C@H](O)[C@H]2O)cc1,-14%,·,·,·,·
O=S(=O)(Nc1ccc(O)c2ccccc12)c1ccc(Br)cc1,·,·,11µM*,-3%,20µM*
CCc1nnc(NC(=O)Cc2ccc(OC)c(S(=O)(=O)N3CCOCC3)c2)s1,14%,·,·,·,·
Cc1cccc(Sc2c([N+](=O)[O-])ncn2C)c1,0%,-11%,-20%,-1%,?
CCOc1ccc(S(=O)(=O)NCC(c2cccs2)S(=O)(=O)c2ccc(C)cc2)cc1 (centres undefined),·,·,·,-2%,0.32µM*
CCN1CCN(C(c2ccccc2)c2c(O)cc(C)n(Cc3ccco3)c2=O)CC1 (centres undefined),·,·,·,5%,4.5µM*
O=C(N/N=C/c1ccccc1)c1ccco1,-17%,0%,-3%,-13%,4%

# Compound activity deposited in PubChem BioAssay by National Center for Advancing Translational Sciences (NCATS).
